Measurements: the supplement of paper PMC5919970
Where a name gives a salt, the structure may show the parent alone. In all, about 2,000 compounds were measured (“fractional viability relative to vehicle”: median about 0.92, lowest 2% from about 0.11 on). The sample as a whole holds a higher share of the lowest values than the screen did.

Test system: TYKNU
Experiment: fractional viability relative to vehicle; TYKNU is a high-grade serous ovarian cancer line; higher = less growth inhibition
Conditions: 72 h, genotype: OPA1 knockout (sgOPA1 #2)
Method in brief: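 TYKNU control cells or lentiCRISPRv2 knockout derivatives were plated at 500 cells per well in duplicate into drug-stamped 384-well plates holding a ~2100-compound library at 2 or 10 μM. Culture was in RPMI 1640 with 10% FBS at 37 °C in 5% CO2, with 72 h of drug treatment. Viability was measured by Cell Titer Glo luminescence, and the averaged duplicate treatment wells were normalised to duplicate control wells at the same plate position.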

Row | SMILES | fractional viability (2uM) | fractional viability (10uM)
1 | CC1=CC(=O)c2ccccc2C1=O [Menadione] | 0.94 | 0.75
2 | O=C(/C=C/c1ccc2ccccc2n1)c1ccncc1 | 0.472 | 0.11
3 | CCOc1cc(C(C)(C)C)ccc1C1=N[C@@](C)(c2ccc(Cl)cc2)[C@@](C)(c2ccc(Cl)cc2)N1C(=O)N1CCN(CCCS(C)(=O)=O)CC1 | 0.49 | 0.469
4 | COCC(=O)NC/C=C/c1ccc2ncnc(Nc3ccc(Oc4ccc(C)nc4)c(C)c3)c2c1 | 1.29 | 1.17
5 | CCCCCCCc1ccc(CCc2cccc(O)c2C(=O)O)cc1 | 0.96 | 0.73
6 | Cc1cc(C)cc(C(=O)NOCCCCCC(=O)NO)c1 | 0.355 | 0.188
7 | CC(C)C[C@@H]1NC(=O)[C@@H](C(C)C)NC(=O)[C@@H]2CCCN2C(=O)[C@@H](CC(=O)O)NC(=O)[C@@H](Cc2c[nH]c3ccccc23)NC1=O | 0.722 | 0.866
8 | Clc1ccc(C2(c3ccc(-c4cn[nH]c4)cc3)CCNCC2)cc1 | 1.03 | 0.554
9 | CN[C@@H](C)C(=O)N[C@H](C(=O)N1CCC[C@H]1c1nc(C(=O)c2ccc(F)cc2)cs1)C1CCCCC1 | 0.719 | 0.643
10 | CCCCCCCCc1ccc(CCC(N)(CO)CO)cc1 [Fingolimod (FTY720) HCl] | 1.08 | 0.0752
11 | CCCc1cc2c(N3CCN(C4=NCC(C)(C)S4)CC3)ncnc2s1 [MI-2 (Menin-MLL Inhibitor)] | 0.828 | 0.711
12 | Cc1nc(-c2cccnc2)sc1C(=O)Nc1ccccc1-c1cn2c(CN3CCOCC3)csc2n1 | 0.748 | 0.855
13 | CC(C)C[C@H](NC(=O)[C@H](CCc1ccccc1)NC(=O)CN1CCOCC1)C(=O)N[C@@H](Cc1ccccc1)C(=O)N[C@@H](CC(C)C)C(=O)[C@@]1(C)CO1 [Carfilzomib (PR-171)] | 0.0962 | 0.146
14 | Cc1ccc([N+](=O)[O-])cc1S(=O)(=O)N(C)/N=C/c1cnc2ccc(Br)cn12 | 0.428 | 0.422
15 | CCOc1cn(-c2ccc(F)cc2C)nc1C(=O)Nc1ccc(Oc2ccnc3cc(OC)c(OC)cc23)c(F)c1 | 0.919 | 0.773
16 | Cc1ccc(CNc2ncnc3ccc(-c4ccc(CO)o4)cc23)o1 | 0.989 | 1.02
17 | CCC[C@H](Nc1nc(-c2ccc(NC(=O)NCC)c(OC)c2)ncc1C)c1cccnc1 [CYT997 (Lexibulin)] | 0.378 | 0.361
18 | Cc1ccc(C(=O)N(CCCN)[C@@H](c2nc3cc(Cl)ccc3c(=O)n2Cc2ccccc2)C(C)C)cc1 | 0.71 | 0.309
19 | CC(C)(C)NS(=O)(=O)c1cncc(-c2cc(F)c3nc(N)nn3c2)c1 | 1.04 | 1.06
20 | CC(C)(C)c1ccc(S(=O)(=O)NCc2ccc(C(=O)Nc3cccnc3)cc2)cc1 | 0.306 | 0.165
21 | O=C1O[C@H]([C@@H](O)CO)C([O-])=C1O.[Na+] [Sodium ascorbate] | 1.02 | 0.95
22 | COc1cc2c(Oc3ccc4[nH]c(C)cc4c3F)ncnc2cc1OCCCN1CCCC1 [Cediranib (AZD2171)] | 1.1 | 0.181
23 | Cn1ncnc1[C@H]1c2n[nH]c(=O)c3cc(F)cc(c23)N[C@@H]1c1ccc(F)cc1 | 0.905 | 0.986
24 | CCCS(=O)(=O)Nc1ccc(F)c(C(=O)c2c[nH]c3ncc(-c4ccc(Cl)cc4)cc23)c1F [Vemurafenib (PLX4032, RG7204)] | 1.13 | 1
25 | Cc1cc(C(O)=C2C(=O)C(=O)N(CCCN3CCOCC3)C2c2ccncc2)ccc1OCc1ccccc1 (stereo unspecified) | 0.973 | 0.814

Row | SMILES | fractional viability (2uM) | fractional viability (10uM)
26 | COc1cc2c(NC3CCN(CC4CCCCC4)CC3)nc(N3CCCN(C(C)C)CC3)nc2cc1OCCCN1CCCCC1 | 0.786 | 0.0322
27 | Nc1nc(Nc2ccc3c(c2)CCC(N2CCCC2)CC3)nn1-c1cc2c(nn1)-c1ccccc1CCC2 (stereo unspecified) | 0.566 | 0.0864
28 | CCCC(=O)Nc1cccc(NC(=O)c2ccccc2Br)c1 | 1 | 1.07
29 | CN1CCC(CNc2ccc3ncc(-c4cccc(OC(F)(F)F)c4)n3n2)CC1 [SGI-1776 free base] | 0.888 | 0.107
30 | O=C(O)c1ccc(-c2c[nH]c3ncc(-c4ccccc4)cc23)cc1C1CCCC1 | 0.98 | 1.11
31 | COc1cc(/C=C/C(=O)N2CCC=CC2=O)cc(OC)c1OC [Piperlongumine] | 0.31 | 0.085
32 | CC(O)c1cc(C(=O)N[C@@H](C)Cn2ccc(-c3ccc(C#N)c(Cl)c3)n2)n[nH]1 (stereo partly specified) | 0.945 | 1.06
33 | C=CCc1ccc(O)c(-c2ccc(O)c(CC=C)c2)c1 [Honokiol] | 0.957 | 1.01
34 | CN1CCN(c2ccc(C(=O)Nc3n[nH]c4ccc(Cc5cc(F)cc(F)c5)cc34)c(NC3CCOCC3)c2)CC1 [Entrectinib (RXDX-101)] | 0.712 | 0.113
35 | CN1CCCN(C(=O)c2cccc(-c3ccc(/C=C4/C(=O)Nc5ccc(Cl)cc54)o3)c2)CC1 | 0.132 | 0.0251
36 | C=CC(=O)Nc1ccc2ncnc(Nc3ccc(OCc4cccc(F)c4)c(Cl)c3)c2c1 | 0.742 | 0.0667
37 | CC(=O)Nc1cccc2c1c(Sc1ccc(Cl)cc1)c(C)n2CC(=O)O | 0.976 | 0.913
38 | C=CC(=O)Nc1cccc(Nc2nc(Nc3ccc(N4CCN(C(C)=O)CC4)cc3OC)ncc2C(F)(F)F)c1 | 0.781 | 0.431
39 | CNc1cc(-c2cccc(Cl)c2Cl)nc(N)n1 | 0.476 | 0.368
40 | [I-].[K+] [Potassium Iodide] | 1.07 | 0.971
41 | CC(C)C[C@H](NC(=O)CNC(=O)c1cc(Cl)ccc1Cl)B1OC(=O)C(CC(=O)O)(CC(=O)O)O1 | 0.335 | 0.299
42 | NS(=O)(=O)NCCNc1nonc1/C(=N/O)Nc1ccc(F)c(Br)c1 | 0.817 | 0.783
43 | CC[C@H](CO)Nc1nc(NCc2ccccc2)c2ncn(C(C)C)c2n1 [Roscovitine (Seliciclib,CYC202)] | 1.14 | 0.913
44 | COc1ccc(-c2nc(N3CCOCC3)c3sc(CN(C)c4ncc(C(=O)NO)cn4)cc3n2)cn1 | 0.118 | 0.115
45 | CC(C)C[C@H](NP(=O)(O)O[C@@H]1O[C@@H](C)[C@H](O)[C@@H](O)[C@H]1O)C(=O)N[C@@H](Cc1c[nH]c2ccccc12)C(=O)O [Phosphoramidon Disodium Salt] | 0.899 | 0.879
46 | COc1cc(-c2cc(-c3ccc(N4CCNCC4)cc3)cnc2C)cc(OC)c1OC | 0.878 | 0.835
47 | O=C(c1ccc(OCCCc2c[nH]cn2)cc1)C1CC1 [Ciproxifan] | 1.1 | 0.986
48 | CCOC(=O)[C@@H](N)Cc1ccc(-c2cc(O[C@H](c3ccc(Cl)cc3-n3ccc(C)n3)C(F)(F)F)nc(N)n2)cc1 [Telotristat Etiprate (LX 1606 Hippurate)] | 0.935 | 0.335
49 | COc1cc2nc(N3CCCN(C)CC3)nc(NC3CCN(Cc4ccccc4)CC3)c2cc1OC | 0.506 | 0.0546
50 | O=C1NCCCc2c1oc1ccc(O)cc21 | 1.1 | 1.15

Row | SMILES | fractional viability (2uM) | fractional viability (10uM)
51 | Clc1cccc(CN=C2Nc3ccccc3NC23CCNCC3)c1 [Liproxstatin-1] | 0.816 | 0.729
52 | Cc1cc(C(N)=O)ccc1-n1c(CCC(=O)O)ccc1-c1ccc(-n2ccnc2)cc1 | 0.877 | 0.84
53 | CCCCc1oc2ccc(NS(C)(=O)=O)cc2c1C(=O)c1ccc(OCCCN(CCCC)CCCC)cc1 [Dronedarone HCl] | 0.835 | 0.106
54 | CC(=O)[C@]1(O)Cc2c(O)c3c(c(O)c2[C@@H](O[C@H]2C[C@H](N)[C@H](O)[C@H](C)O2)C1)C(=O)c1ccccc1C3=O [Idarubicin HCl] | 0.56 | 0.0586
55 | COc1cccc2c1C(=O)c1c(O)c3c(c(O)c1C2=O)C[C@@](O)(C(=O)CO)C[C@@H]3O[C@H]1C[C@H](N)[C@H](O)[C@H](C)O1 [Doxorubicin (Adriamycin)] | 0.738 | 0.726
56 | O=C(c1cncc(Br)c1)N1CCC(N2CCCC2)CC1 | 0.797 | 0.838
57 | COC(=O)c1ccc2c(c1)[nH]c1ncnc(NCCCN3CCCCC3)c12 | 0.785 | 0.985
58 | COc1ccc2c(c1)CCC1C2CCC2(C)C(NCCCCCCN3C(=O)C=CC3=O)CCC12 (stereo unspecified) | 0.747 | 0.738
59 | COc1ccc(-c2ccc3ncc4c(c3c2)n(-c2ccc(N3CCNCC3)c(C(F)(F)F)c2)c(=O)n4C)cn1 | 0.111 | 0.0546
60 | CNC(=O)c1cc(Oc2ccc3nc(N[C@@H]4CCCC[C@H]4O)sc3c2)ccn1 | 0.831 | 0.74
61 | Cc1cc(CS(=O)(=O)c2ccccc2)cc(OCc2ccc(CN3CCC[C@@H]3CO)cc2)c1 | 0.843 | 0.875
62 | CCn1c(=O)c(-c2ccc(-c3cncs3)cc2Cl)cc2cnc(Nc3ccc(N4CCN(C)CC4)cc3)nc21 | 0.914 | 0.64
63 | O=C(CSc1nc2c(c(=O)n1-c1ccccc1)SCC2)Nc1ccc(-c2ccccc2)cn1 | 1.09 | 0.948
64 | Nc1cccc2c1CN(C1CCC(=O)NC1=O)C2=O (stereo unspecified) [Lenalidomide (CC-5013)] | 1.14 | 1.02
65 | CC(=O)c1cc([N+](=O)[O-])c(Sc2ccc(F)cc2F)s1 | 0.985 | 0.596
66 | COc1ccc(-c2cnc3c(-c4cccc5ncccc45)cnn3c2)cc1 | 1.15 | 1.2
67 | Clc1ccc(C(Cn2ccnc2)OCc2ccc(Sc3ccccc3)cc2)c(Cl)c1 (stereo unspecified) [Fenticonazole Nitrate] | 0.933 | 0.911
68 | Cc1ccc(S(=O)(=O)/C=C/C#N)cc1 | 0.121 | 0.09
69 | COc1ccc([C@@H]2CC(=O)c3c(O)cc(O[C@@H]4O[C@H](CO)[C@@H](O)[C@H](O)[C@H]4O[C@@H]4O[C@@H](C)[C@H](O)[C@@H](O)[C@H]4O)cc3O2)cc1O [Neohesperidin] | 1.11 | 0.888
70 | CC[C@H]1OC(=O)[C@H](C)[C@@H](O[C@H]2C[C@@](C)(OC)[C@@H](O)[C@H](C)O2)[C@H](C)[C@@H](O[C@@H]2O[C@H](C)C[C@H](N(C)C)[C@H]2O)[C@](C)(O)C[C@@H](C)C(=O)[C@H](C)[C@H]2OC(=O)O[C@@]21C [Erythromycin Cyclocarbonate] | 0.834 | 0.883
71 | COc1cc2nc(N3CCCC3)nc(NCCCCCN3CCCC3)c2cc1OC | 0.679 | 0.0949
72 | O=C1c2ccccc2C(=O)c2c1ccc(O)c2O [Alizarin] | 1.19 | 0.838
73 | CCO[C@@H]1OC(=O)C[C@@H]1NC(=O)[C@@H]1CCCN1C(=O)[C@@H](NC(=O)c1ccc(N)c(Cl)c1)C(C)(C)C | 0.969 | 0.919
